Data as given in PubChem BioAssay AID588511 (Johns Hopkins Ion Channel Center, 2011).
Among all 310,000 compounds or so, about 3,600 (1.2%) were called active. This is one part of a sample in which actives are shown more often than they occur.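 How the source made its calls: active means ratio plate-corrected score three or more library SD toward inhibition, starting fluorescence score within five deviations; inactive means the rest.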

biological target: Anoctamin-1 (Mus musculus) (UniProt Q8BHY3); test: TMEM16A chloride channel inhibitors, primary screen, cell-based, HTS (AID 588511); conditions: HEK293 TMEM16A/YFP iodide influx fluorescence, ionomycin; at 10 µM;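 on normalized B-score (activity score, 25-100; higher = stronger inhibition): score derived from kinetic fluorescence span divided by baseline fluorescence per well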
Sequence (Q8BHY3 whole entry, looked up): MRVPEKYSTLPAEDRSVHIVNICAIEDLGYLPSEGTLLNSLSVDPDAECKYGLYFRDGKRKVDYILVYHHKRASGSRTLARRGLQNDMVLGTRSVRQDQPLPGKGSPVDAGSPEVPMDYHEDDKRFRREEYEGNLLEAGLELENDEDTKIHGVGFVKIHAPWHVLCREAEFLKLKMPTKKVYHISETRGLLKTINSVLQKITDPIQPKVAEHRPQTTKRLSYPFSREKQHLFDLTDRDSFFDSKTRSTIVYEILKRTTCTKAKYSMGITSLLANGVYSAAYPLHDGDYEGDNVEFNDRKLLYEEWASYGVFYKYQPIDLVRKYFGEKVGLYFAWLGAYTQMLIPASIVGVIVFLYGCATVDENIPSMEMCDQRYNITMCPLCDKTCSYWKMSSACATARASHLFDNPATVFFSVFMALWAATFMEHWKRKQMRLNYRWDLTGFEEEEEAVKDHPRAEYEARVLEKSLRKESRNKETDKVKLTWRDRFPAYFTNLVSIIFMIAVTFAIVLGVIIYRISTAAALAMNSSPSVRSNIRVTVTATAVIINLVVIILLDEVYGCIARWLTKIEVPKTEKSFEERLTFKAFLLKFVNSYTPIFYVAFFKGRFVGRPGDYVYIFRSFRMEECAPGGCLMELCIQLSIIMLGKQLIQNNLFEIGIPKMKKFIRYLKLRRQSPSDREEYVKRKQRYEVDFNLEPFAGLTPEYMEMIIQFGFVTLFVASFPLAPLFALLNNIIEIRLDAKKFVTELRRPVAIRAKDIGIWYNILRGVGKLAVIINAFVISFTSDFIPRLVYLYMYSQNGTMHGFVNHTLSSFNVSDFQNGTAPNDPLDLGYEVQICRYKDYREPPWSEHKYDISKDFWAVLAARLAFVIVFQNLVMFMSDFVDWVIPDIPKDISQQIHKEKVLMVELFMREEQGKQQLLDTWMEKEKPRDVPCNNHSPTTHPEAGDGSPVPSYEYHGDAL

SMILES | normalized B-score (activity score, 25-100; higher = stronger inhibition)
COc1ccc(CCNC(=O)C2CCCN(Cc3nc(-c4cccc(Cl)c4)oc3C)C2)cc1OC (stereo unspecified) | 100 (active)
S=C(NCCc1ccccc1)Nc1ccccc1 | inactive
CCC(=O)Nc1nc2ccccc2n1Cc1ccccc1C | inactive
O=C(O)Cc1csc(NC(=O)CSc2nnnn2-c2ccc(O)cc2)n1 | inactive
CCOc1ccc(-c2noc(CCC(=O)NC3CCCC3)n2)cc1OC | inactive
CCN(CC)C(=O)Oc1ccc(OC(=O)N(CC)CC)cc1 | inactive
CCn1cc(CN2CCC(C(=O)Nc3cccc(-c4cccc(Cl)c4)c3)CC2)cn1 | inactive
CCc1ccc(NC(=O)C(=O)NNC(=O)c2cccs2)cc1 | inactive
O=C(CC(Cc1ccccc1)C(=O)O)NCCc1ccc2c(c1)OCO2 (stereo unspecified) | inactive
CCc1c(C)nc(SCC(=O)NC2CCCC2)[nH]c1=O | inactive
Cc1cccc(CSc2nc3c(c(=O)n2C)SCC3)c1 | 25 (active)
Cc1ccc(NC(=O)Cn2c(=O)n(CCC(=O)NC3CCN(Cc4ccccc4)CC3)c(=O)c3ccccc32)cc1 | inactive
Cn1cc(C(=O)c2ccc(Cl)cc2Cl)cc1C(=O)NN | inactive
Cc1cc(C)n(CC(=O)Nc2ccc([N+](=O)[O-])cc2)n1 | inactive
COc1ccc(CCC(=O)c2ccc(OC)cc2)cc1 | 100 (active)
c1ccc(Cc2cc[n+](Cc3ccccc3)cc2)cc1 | inactive
Cc1n[nH]c(=O)n1-c1ccc(Oc2ccccc2)cc1 | inactive
CN(C)/N=C/c1cc(Cl)cc([N+](=O)[O-])c1O | inactive
CCN(CC)S(=O)(=O)c1ccc(N(C)Cc2ccc(C(F)(F)F)cc2)nc1 | 100 (active)
C=C(C)Cn1c(C)cc(C)c(S(=O)(=O)c2ccccc2C)c1=O | 100 (active)
Cc1ccc(S(=O)(=O)c2ccc(Oc3ccccc3)cc2)cc1 | 100 (active)
CSc1nnc2c(n1)OC(c1ccsc1)N(C(C)=O)c1ccccc1-2 (stereo unspecified) | 100 (active)
Cc1ccccc1NC(=O)CNc1ccccc1N1CCCCC1 | inactive
Cc1ccc(NC(=O)C(C)c2cccc(C(=O)c3ccccc3)c2)cc1 (stereo unspecified) | 100 (active)
CCCc1ccc(-c2csc(NC(=O)Cc3cccs3)n2)cc1 | inactive
CC(C)(C)C1CCC(C(=O)Nc2cccnc2)CC1 (stereo unspecified) | inactive

SMILES | normalized B-score (activity score, 25-100; higher = stronger inhibition)
Cc1ccc(NC(=O)C2CC(=O)N(c3ccc4c(c3)OCCO4)C2)cc1S(=O)(=O)N1CCCCCC1 (stereo unspecified) | 25 (active)
O=S(=O)(NCc1ccc(Cl)cc1Cl)c1cccs1 | inactive
CNC(=O)c1[nH]cnc1C(=O)N[C@@H](CC(C)C)C(=O)OCc1ccccc1 | 25 (active)
Cc1cccc(C(=O)Nc2ccc(Oc3cnccn3)cc2)c1 | inactive
CC12CCC(C(=O)N(c3cccc(Cl)c3)C1=O)C2(C)C (stereo unspecified) | inactive
CCN(CC)S(=O)(=O)c1ccc(NC(=O)c2cnc(C)cn2)cc1 | inactive
CCn1nccc1C(=O)Nc1ccc(Cl)c(Cl)c1 | inactive
CCCCCCCCCCOC(=O)Cn1c(COc2cccc(OC)c2)[n+](C)c2ccccc21 | inactive
Cc1ccc(C)c(N2CCN(C(=O)CCc3nc4ccccc4[nH]3)CC2)c1 | inactive
Cc1ccc(-n2c(SCC(=O)NCCC3=CCCCC3)nc3n[nH]c(C)c3c2=N)cc1Cl | inactive
O=C(NCCc1c[nH]c2ccc(Cl)cc12)c1ccc([N+](=O)[O-])cc1 | inactive
O=C(C1CCN(Cc2ccc(Cl)cc2)CC1)N1CCN(Cc2ccc3c(c2)OCO3)CC1 | inactive
CCCCNC(=O)c1ccccc1NC(=O)c1ccccc1N(C)S(C)(=O)=O | inactive
CC1=C(C(=O)NC2CC(C)(C)Cc3c2cnn3-c2ccc(C)cc2)OCCO1 (stereo unspecified) | inactive
Cc1cc(C)c(S(=O)(=O)c2ccc(F)cc2C)c(=O)[nH]1 | inactive
Cc1ccc(N2C(=O)S/C(=C/c3cn(C)c4ccccc34)C2=O)cc1 | 25 (active)
Cc1csc(=NC(=O)c2ccccc2)n1CCO | inactive
O=C(COC(=O)c1ncc(Cl)c(Cl)c1Cl)NNC(=O)c1ccccc1 | inactive
COc1ccc(-c2nc(SCC(=O)N3CCCC3)n[nH]2)cc1 | inactive
Cc1c(C(=O)NC(=S)NCc2cccnc2)oc2ccccc12 | inactive
CCOc1cc(/C=N/NC(=O)c2cccc(S(=O)(=O)N3CCOCC3)c2)ccc1OCC(=O)N(C)C | inactive
Cc1cc(OC(=O)c2ccc(Cl)cc2)cc(=O)n1C | inactive
O=C(N/N=C/c1cc(Cl)cc([N+](=O)[O-])c1O)C(O)(c1ccccc1)c1ccccc1 | 100 (active)
COc1ccc(CCN2CC(C(=O)NCCN3CCNC3=O)CCC2=O)cc1 (stereo unspecified) | inactive
CCn1c(=O)c(=O)n(CC)c2cc(S(=O)(=O)N3CCc4ccccc43)ccc21 | inactive
